Screens: PubChem BioAssay, several laboratories
Y pestis TopoI = inhibitors of Yersinia pestis topoisomerase I; hit rate 0.064% among 360,000; activity, % at 10 µM; Y. pestis Topo-I cleavage product accumulation, plate reader; in the data active means activity above about 50%, passing the limit was not always enough
PrPC TRFRET = cell surface PrPC inhibition, primary TR-FRET screen. hit rate 0.43% among 370,000. inhibition, % at 13.8 µM. TR-FRET read-out. AID 720596; in the data active means inhibition above about 24%; further: 0% = median of the test wells and 100% = reference compound wells
PrP 5UTR inh = suppresses PrP 5' UTR mRNA reporter expression; inhibition, % (test concentration not listed); AID 488862; cell-based PrP 5' UTR mRNA reporter, plate reader; hit rate 0.35% among 340,000; in the data active means inhibition above about 52%; further: 0 = median of the neutral control wells
Mtb hypoxia rep = inhibitors of hypoxia-regulated fluorescent reporter in Mycobacterium tuberculosis; M. tuberculosis hypoxia-regulated fluorescent reporter, fluorescence; fluorescence inhibition, % (no concentration beside the values); hit rate 0.1% among 300,000; AID 1159583; in the data active means fluorescence inhibition mostly above about 23%, no sharp cut-off; inactive means mostly below about 17%
GDH-TPI counter = counter-screen for M. tuberculosis FBA inhibitors: GDH-TPI coupled enzymes; inhibition, % at 4.8 µM; AID 588335; hit rate 1.2% among 360,000; GDH-TPI coupled enzyme counterscreen, NADH absorbance; in the data active means inhibition above about 30%;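 further: 0% = DMSO wells and 100% = wells lacking the enzyme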
Mtb FBA inh = inhibits M. tuberculosis FBA enzyme | hit rate 2.3% among 360,000 | inhibition, % at 1 µM | purified M. tuberculosis FBA, fluorescence read-out; in the data active means inhibition above about 27%;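 further: 0% = vehicle and 100% = reference inhibitor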
Target sequence (P9WQA3 whole entry, looked up): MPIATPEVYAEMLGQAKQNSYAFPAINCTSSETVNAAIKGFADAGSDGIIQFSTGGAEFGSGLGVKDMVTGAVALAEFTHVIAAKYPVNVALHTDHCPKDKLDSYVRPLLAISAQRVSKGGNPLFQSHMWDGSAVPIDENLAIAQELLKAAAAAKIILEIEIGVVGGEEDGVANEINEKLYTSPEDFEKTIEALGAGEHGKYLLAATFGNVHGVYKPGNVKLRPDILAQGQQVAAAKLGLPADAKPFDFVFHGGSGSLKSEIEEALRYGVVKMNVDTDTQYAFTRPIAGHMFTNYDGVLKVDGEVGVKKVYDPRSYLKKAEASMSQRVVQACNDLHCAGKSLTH
Active calls of the source: *; · = no result shown; + = active, no number. A selection: hits, their analogues and other compounds. The true share with any hit is near 3.8%.

SMILES | Y pestis TopoI | PrPC TRFRET | PrP 5UTR inh | Mtb hypoxia rep | GDH-TPI counter | Mtb FBA inh
COc1ccc(C(=O)/C=C/NCc2ccc(F)cc2)cc1OC | -8 | -7 | -14 | 3 | 34* | -1
N#C/C(=C\c1cccs1)C(=O)c1ccccc1Cl | · | 10 | · | 9 | · | ·
O=C(Nc1ccccc1)ON=C1CCCc2occc21 | · | · | · | 3 | · | ·
Oc1ccccc1C=NNC(=S)NC1CC2C=CC1C2 (stereo not drawn) | 11 | 3 | · | -5 | 29 | 6
CC1OC(OCC2OC(Oc3cc(O)c4c(=O)cc(-c5ccc(O)c(O)c5)oc4c3)C(O)C(O)C2O)C(O)C(O)C1O (stereo not drawn) | · | · | · | 6 | · | ·
N=c1oc2ccc(Cl)cc2cc1C(=O)NC1CCCCCC1 | 15 | 3 | -18 | 2 | 11 | -1
c1ccc2c3c(cc(N4CCOCC4)c2c1)OC1(N2CCOCC2)CCCCC1O3 (stereo not drawn) | 2 | 5 | 1 | 8 | 1 | 89*
CC1CC(=Cc2ccc([N+](=O)[O-])cc2)C(=O)O1 (stereo not drawn) | 5 | -28 | -9 | 5 | 31* | -2
O=c1c2ccccc2nc(N/N=C/c2c(O)ccc3ccccc23)n1O | 6 | -6 | -19 | · | 25 | 2
Cc1noc(/C=C/N(C)C)c1S(=O)(=O)N1CCCC(C(=O)N2CCCCC2)C1 (stereo not drawn) | 23 | -9 | -10 | 5 | 25 | -2
O=C1OC(c2ccccc2)=N/C1=C\N1CCCCC1 | 4 | -4 | -80 | 4 | 41* | -3
C=CCCC(Cc1ccc(F)cc1)C(=O)OCC(Cc1c[nH]c2ccccc12)NC(=O)C(CC=C)CC(=O)NC(CO)Cc1ccccc1 (stereo not drawn) | · | · | · | 6 | · | ·
Cc1c(N=Cc2nc3ccccc3n2C)c(=O)n(-c2ccccc2)n1C | 9 | 9 | -31 | -3 | 43* | 0
O=C(O)c1cc(-c2ccc(Cl)s2)nc2ccccc12 | 4 | 11 | -25 | -6 | 8 | 159*
CN(C)/C=C/C(=O)c1ccc(-n2cccc2)cc1 | -7 | -7 | -74 | 8 | 18 | 0
Nc1n[nH]c(=S)n1N=C1C(=O)Nc2ccccc21 | · | · | · | -5 | · | ·
CCCC(NC(=O)COc1cc2c(c3oc(=O)cc(C)c13)CCC(C)(C)O2)C(=O)O (stereo not drawn) | 4 | 3 | -23 | -7 | 8 | 128*
Cc1cc(/C=N\NC(=O)c2cccs2)c(C)n1-c1ccc2ncccc2c1 | 6 | 4 | -97 | · | 37* | 0
COc1ccc(C=Nn2c(C)nc3sc(C)c(C)c3c2=O)cc1 | · | · | · | -1 | · | ·
CCOC(=O)/C(C#N)=C\c1ccc(OC)c(OC)c1 | -16 | 1 | -15 | 12 | 12 | 1
COc1ccc(CN=C(Nc2ccccc2)SC2CC(=O)NC2=O)cc1 (stereo not drawn) | 20 | 2 | -40 | 6 | -1 | -3
CC(=O)c1cc2cc(O)ccc2o1 | -1 | 7 | -18 | 2 | 17 | +
Cc1c(CC(=O)N2CCC(C(N)=O)CC2)c(=O)oc2cc3c(cc12)CCC1(CCCCC1)O3 | 39 | 4 | -20 | · | 18 | +
Cc1cc(O)c(C=Nc2ccccn2)c(=O)o1 | · | · | · | 1 | · | ·
Cc1occc1C(=O)NN=Cc1ccc[nH]1 | · | · | · | 0 | · | ·
SMILES | Y pestis TopoI | PrPC TRFRET | PrP 5UTR inh | Mtb hypoxia rep | GDH-TPI counter | Mtb FBA inh
COc1cccc(Oc2coc3c(CN4CCOCC4)c(O)ccc3c2=O)c1 | 7 | 1 | -1 | 2 | 26 | 115*
Nc1c(C(=O)NN=Cc2ccccc2)cnn1-c1ccccc1 | · | · | · | 14 | · | ·
COc1cc(/C=N/NC(=S)NCCN2CCOCC2)cc(OC)c1O | -2 | -6 | -6 | · | 49* | 4
Cc1ccc(P(=O)(CSC(=N)N)c2ccc(C)cc2)cc1 | -2 | -3 | -15 | 13 | 1 | 3
CCOC(=O)Cc1csc(NN=Cc2cccc([N+](=O)[O-])c2)n1 | · | · | · | 4 | · | ·
COc1cc(/C=N/NC(=O)C(Cc2c[nH]c3ccccc23)NC(=O)OCc2ccccc2)cc([N+](=O)[O-])c1O (stereo not drawn) | -14 | -18 | -18 | · | 36* | -10
CN(C)/C=C/c1onc(-c2c(Cl)cccc2Cl)c1C#N | 2 | 3 | -18 | 6 | 31* | -1
C[C@H](O)[C@@H]1C(=O)N2CCc3c([nH]c4ccccc34)[C@@H]2C[C@@H]1N(C)C(=O)Nc1ccc(Br)cc1 | · | -6 | · | · | · | ·
C/C(=N\NC(=O)c1ccc2c(c1)OCO2)c1ccc(O)cc1 | -8 | 13 | -45 | · | 33* | -1
CCOC(=O)C1(Cc2ccccc2C)CCCN(C(=O)CN2CCCCC2=O)C1 (stereo not drawn) | 2 | 0 | -35 | 8 | 3 | 1
CCOC(=O)CN1C(=O)NC(c2cccs2)C(C(C)=O)=C1C (stereo not drawn) | · | · | · | 13 | · | ·
CN(C)CCSc1nc2cc(S(=O)(=O)N3CCCCC3)ccc2o1 | 10 | -2 | -16 | 35* | 7 | 1
COCC(C)NC(=O)c1cc(OC)cc(OC)c1 (stereo not drawn) | 1 | 2 | -4 | -7 | 4 | 2
Nc1nc(NCCN2CCOCC2)nc(NCc2ccccc2)c1[N+](=O)[O-] | 0 | 3 | -13 | 0 | 48* | -3
CC(C)(C)c1nn2cnnc2n(N=Cc2ccccc2)c1=O | · | · | · | 2 | · | ·
COc1c2ccoc2nc2c(OC)c(OCC(O)C(C)(C)O)ccc12 (stereo not drawn) | 12 | -8 | -8 | 7 | 13 | 146*
COc1ccc(C2C3C(=O)N(C(C)(C)C)C(=O)C3[C@]3(CC(C)C)C(=O)N(c4cccc(Br)c4)C(=O)N23)cc1 (stereo partly drawn) | · | · | · | -9 | · | ·
Cn1c(NNC(=O)/C=C/c2ccc3c(c2)OCO3)cc(=O)n(C)c1=O | 13 | -5 | -11 | 8 | 39* | 10
CCc1nc(Nc2ccc3c(c2)OCO3)c2oc3ccccc3c2n1 | -13 | 13 | -12 | · | 17 | 6
Cc1ccc(NC(=O)C2CC(=O)N/C(=N/N=C/c3ccco3)S2)cc1 (stereo not drawn) | 4 | -4 | -20 | · | 44* | -3
COc1ccc(-c2cc(=Nc3cccc(C(=O)O)c3)c3cc(C)ccc3o2)cc1 | 18 | 4 | -41 | 5 | 22 | +
CCN1CCN(C(=O)c2cc(-c3ccc(Cl)s3)nc3ccccc23)CC1 | 7 | 6 | -6 | 0 | 21 | 118*
COc1ccc(-c2ccnc3ncnn23)cc1 | -2 | -2 | -17 | · | 13 | +
COc1ccc(-c2nc3c(c(=O)[nH]c(=O)n3Cc3ccccc3)n2Cc2ccccc2)cc1 | 64* | 2 | -20 | 2 | 5 | 3
CC=C1COC(C(=O)NCc2cccc(OC)c2OC)(C(F)(F)F)C=C1C=C1CCCCC1 (stereo not drawn) | · | · | · | 15 | · | ·
